PubChem BioAssay (Tox21)
Values joined by “and” are separate entries in the source; they are usually repeats but may differ in a detail not shown here. Identical values can stand only once. Inconclusive results are not listed. A call without a number means that no potency is given here. Some structures have more than one record in an assay (separate samples or runs), and their calls can disagree. Active and inactive are the calls of the source. The call rests on the fitted dose curve; in most records, active means well fitted cell-killing curve with a large enough effect in the repeat runs; inconclusive means weak or mixed curves; inactive means flat fitted curve, though single readings scatter.

experiment: qHTS RealTime-Glo MT Cell Viability Assay in HepG2 cells - 16 hour (AID 1224885); details: RealTime-Glo luminescence; series mostly up to 76.8 µM; further: nearly all actives have a fitted effect of over 50% in size
Description: U.S. Tox21 Program National Center for Advancing Translational Sciences [NCATS] NIH Chemical Genomics Center [NCGC] U.S. Environmental Protection Agency [EPA] National Institutes of Environmental Health Sciences [NIEHS] National Toxicology Program [NTP] U.S. Food and Drug Administration [FDA] Tox21 Assay Overview: Measure of cell viability is critical in the cell-base assay. Analysis of cell viability is necessary for the characterization of cell responses to cytotoxic drugs and environmental stress. A RealTime-Glo MT Cell Viability Assay to monitor cell viability in real time of continues cell culture during 40 hours of compound treatment was used to screen Tox21 10K library compounds in HepG2 cells. The RealTime-Glo MT Cell Viability Assay is a nonlytic, homogeneous, bioluminescent method to measure cell viability in real time using a simple, plate-based method. The assay involves adding NanoLuc luciferase and a cell-permeant prosubstrate to cells in culture. Viable cells reduce the proprietary prosubstrate to generate a substrate for NanoLuc luciferase. This substrate diffuses from cells into the surrounding culture medium, where it is rapidly used by the NanoLuc Enzyme to produce a luminescent signal. The signal correlates with the number of viable cells, making the assay well suited for cytotoxicity studies.
Tox21 Assay Protocol Summary: The mixture of HepG2 cell suspension and reagents were dispensed at 600cells/6 ul/well in 1536-well tissue culture treated black solid bottom plates using a Multidrop dispenser. After the assay plates were incubated at a 37 C/5% CO2 incubator for 5 hours, 23 nL of compounds dissolved in DMSO, positive and negative controls was transferred to the assay plate by a pintool work station. The plates were incubated at 37 C for 40 hours. The luminescence intensity were measured at 0h, 8h, 16h, 24h, 32h and 40h time points using ViewLux plate reader during compound treatment.
Potency means the concentration at half of the fitted maximal effect.

SMILES | Potency | activity change, negative = cytotoxic
O=C1C2CC=CCC2C(=O)N1SC(Cl)(Cl)Cl (stereo not given) | inactive and 42.9 µM (active) | –
CC(C)(C)NC[C@H](O)c1ccc(O)cc1Cl | inactive | –
BrCc1ccc(Br)cc1 | inactive | –
Cc1cccc2sc3nncn3c12 | inactive | –
CCOC(=O)CC(SP(=S)(OC)OC)C(=O)OCC (stereo not given) | inactive | –
CC(C)(O)C(Cl)(Cl)Cl | inactive | –
O=[N+]([O-])CCO | inactive | –
O=C(Cl)C(Cl)Cl | inactive | –
COc1cccc([C@@]2(O)CCCC[C@@H]2CN(C)C)c1 | inactive | –
NNC(N)=O | inactive | –
CCOP(=S)(OCC)SCCl | inactive | –
CC1=C2[C@H]3OC(=O)[C@@H](C)[C@@H]3CC[C@@]2(C)C=CC1=O | inactive | –
CCOC(=O)c1ncn2c1CN(C)C(=O)c1c(I)cccc1-2 | inactive | –
CCC1(c2ccccc2)CCC(=O)NC1=O (stereo not given) | inactive | –
C=C1CC[C@@]2(O)[C@H]3Cc4ccc(O)c5c4[C@@]2(CCN3CC2CC2)[C@H]1O5 | inactive | –
CCCCOC(C)=O | inactive | –
CC(C)C(C)(N)C#N (stereo not given) | inactive | –
O=C(Cl)/C=C/C(=O)Cl | inactive | –
[O-][Br+2]([O-])O | inactive | –
CCN(CC)C1CCCCC1 | inactive | –

SMILES | Potency | activity change, negative = cytotoxic
CC(C)(C)C(=O)Cl | inactive | –
COC[C@@H](NC(C)=O)C(=O)NCc1ccccc1 | inactive | –
COC(=O)c1ccccc1CS(=O)(=O)NC(=O)Nc1nc(OC)cc(OC)n1 | inactive | –
CCc1cc(OC)c(C[C@H](C)N)cc1OC | inactive | –
CC(=NC#N)N(C)Cc1ccc(Cl)nc1 | inactive | –
CCC1(c2ccccc2)C(=O)N(COC)C(=O)N(COC)C1=O | inactive | –
CC(=O)OCC1=C(C(=O)O)N2C(=O)[C@@H](N)[C@H]2SC1 | – | 0.0339% [at 15.8 µM] (inactive)
CCCC[N+](=O)[O-] | inactive | –
CC1NCCOC1c1ccccc1 (stereo not given) | inactive | –
CN1C(=O)COc2c(C(=O)NC3CN4CCC3CC4)cc(Cl)cc21 (stereo not given) | inactive | –
CCN1CCCC1CNC(=O)C(O)(c1ccccc1)c1ccccc1 (stereo not given) | inactive | –
O=C(NC(O)C(Cl)(Cl)Cl)NC(O)C(Cl)(Cl)Cl (stereo not given) | inactive | –
CC(C)(C)C(=O)C(Cl)Cl | inactive | –
Clc1ccc(C(Cl)(Cl)Cl)cn1 | inactive | –
CCN[C@H](C)Cc1cccc(C(F)(F)F)c1 | inactive | –
O=C(Cl)c1ccccc1 | inactive | –
CCOC(=O)C(SP(=S)(OC)OC)c1ccccc1 (stereo not given) | inactive | –
COC(=O)[C@@H](N)CCCN/C(N)=N/[N+](=O)[O-] | inactive | –
O=c1[nH]c2ccccc2n1C1CCNCC1 | inactive | –
O=c1[nH]oc2c1CCNC2 | inactive | –
